Compound activity (PubChem BioAssay)
PHOSPHO1 block: inhibitors of human PHOSPHO1 phosphatase | inhibition, % at 13.3 µM | recombinant PHOSPHO1, absorbance phosphatase assay | 290,000 compounds, 1.1% hits | AID 1565; in the data active = inhibition above about 60%
HNF4A DNA FP: change in binding of human HNF4 alpha to DNA | P41235 | HNF4a-FITC DNA binding, fluorescence polarization, 1 h | activity change, % at 10 µM | 360,000 compounds, 0.3% hits; in the data active = activity change above about 30%, passing the limit was not always enough
TPT1 inh: blocks Candida albicans tRNA 2'-phosphotransferase. recombinant caTPT1, FP RNA substrate dephosphorylation. inhibition, % at 5 µM. 300,000 compounds, 0.81% hits. AID 1962;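 active = inhibition above the mean of all tested compounds plus 3 SD, set per screening campaign, cut at about 24% in these data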;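 note: plate controls were DMSO alone for no effect and ferristatin control at 100 nM for full effect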
Rpn11 inh: blocks the human proteasome subunit Rpn11; O00487; human 26S proteasome, Ub4-pepOG fluorescence polarization; 20S core pre-blocked with epoxomicin; inhibition, % at 20 µM; 360,000 compounds, 0.59% hits; AID 588493;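 active = inhibition at 20 µM, scaled to each plate's controls, above about 33%, limit read from the data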
Target sequence (O00487 whole entry, looked up): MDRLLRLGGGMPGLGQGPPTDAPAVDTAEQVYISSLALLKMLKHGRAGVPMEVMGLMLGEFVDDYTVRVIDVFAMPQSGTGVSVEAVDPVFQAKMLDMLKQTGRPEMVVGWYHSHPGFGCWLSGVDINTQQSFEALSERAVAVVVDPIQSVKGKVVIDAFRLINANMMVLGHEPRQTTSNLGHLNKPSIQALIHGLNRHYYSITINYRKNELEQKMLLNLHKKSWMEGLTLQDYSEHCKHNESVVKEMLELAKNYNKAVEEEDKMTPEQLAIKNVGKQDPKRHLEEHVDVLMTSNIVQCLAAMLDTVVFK
Fh CTSL1 inh: blocks F. hepatica cathepsin L1 in PFM18AAP counter-screen; recombinant F. hepatica cathepsin L1, Z-Leu-Arg-MCA fluorescence; inhibition, % at 5.96 µM; 300,000 compounds, 0.49% hits; AID 1906;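 active = inhibition above the mean of all tested compounds plus 3 SD, set per screening campaign, cut at about 17% in these data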;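 note: 0% = plate median of test compound wells and 100% = 1 µM Z-Phe-Ala-diazomethylketone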
NRP1-CendR mod: modulators of CendR peptide binding to human neuropilin-1; O14786; FAM-RPARPAR peptide binding to NRP-1, fluorescence polarization; inhibition, % at 25 µM; 360,000 compounds, 0.85% hits;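 active = inhibition or corrected inhibition above about 18%, plus a signal ratio from 0.5 to 1.5, limit read from the data, passing the limit was not always enough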
Rpn11 confirm: Rpn11 inhibition confirmation, single concentration; inhibition, % at 20 µM; AID 602318; shares compounds with Rpn11 inh; purified human 26S proteasome, Ub4-pepOG fluorescence polarization; proteasome pretreated with epoxomicin; 1,900 compounds, 29% hits
MMP-2 counter: MMP-2 (human) inhibition counter-screen | shares compounds with Rpn11 inh | recombinant MMP-2, FRET peptide cleavage fluorescence | inhibition, % at 20 µM | 1,900 compounds, 4% hits | AID 602330;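 note: human MMP-2 activated beforehand with APMA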
Thrombin inh: blocks bovine thrombin, flagging nonselective RPN11 hits; shares compounds with Rpn11 inh; bovine thrombin cleavage of Ub4-pepOG, fluorescence polarization; inhibition, % at 20 µM; 1,900 compounds, 13% hits; AID 602333;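 active = mean inhibition at least 40% at 20 µM, or signal 3 deviations below plate average, so some actives read negative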;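 note: plate controls were thrombin with DMSO for no effect and buffer wells lacking thrombin for full effect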
Starred values were filed as active, the others as inactive. In the library only some 3.3% were active in any assay of this set; here they are far more common. Cut-off read from the data, not from the text of the source, unless noted: active = inhibition above about 40%; inactive = the rest.

What do the screens show for `C#CCOCCOCCOCCNc1nc(N2CCN(C(=O)CCCCCCCCCCNC(=O)[C@H](CCCCN)n3cc(C)nn3)CC2)nc(N2CCN(C(=O)CCCCCCCCCCNC(=O)[C@@H]([C@H](C)O)n3cc(C)nn3)CC2)n1`?
HNF4A DNA FP: -0.8; TPT1 inh: -3.0; Rpn11 inh: 1.6; Fh CTSL1 inh: 4.2; NRP1-CendR mod: 0.8

How did C=CCn1c(O)c(C=Nc2ccc(Cc3ccncc3)cc2)c(=O)[nH]c1=S do in these assays?
PHOSPHO1 block: 27.0; HNF4A DNA FP: 2.2; TPT1 inh: 9.0; Rpn11 inh: 47.5*; Fh CTSL1 inh: 6.8; NRP1-CendR mod: -10.8; Rpn11 confirm: 11.3; MMP-2 counter: -3.2; Thrombin inh: -8.5

Results for O=C(c1ccco1)N1CCN(c2ncnc3c(-c4ccccc4)nsc23)CC1 ?
PHOSPHO1 block: 8.5; HNF4A DNA FP: -27.4; TPT1 inh: -1.5; Rpn11 inh: 101.5*; Fh CTSL1 inh: 3.9; NRP1-CendR mod: 8.7; Rpn11 confirm: 4.5; MMP-2 counter: -5.7; Thrombin inh: -3.9

How did Cn1c(SCC(=O)NCC2CCCO2)ncc(C(=O)Nc2ccc(Cl)cc2)c1=O (centres undefined) do in these assays?
HNF4A DNA FP: 2.1; TPT1 inh: 2.9; Rpn11 inh: 63.5*; Fh CTSL1 inh: -0.2; NRP1-CendR mod: 4.5; Rpn11 confirm: 10.6; MMP-2 counter: -47.3; Thrombin inh: -2.8

What do the screens show for `CN(/N=C/c1ccncc1)c1cnc2ccccc2n1`?
PHOSPHO1 block: 27.7; HNF4A DNA FP: 2.0; TPT1 inh: 2.6; Rpn11 inh: -4.4; Fh CTSL1 inh: 2.2; NRP1-CendR mod: 0.1

What do the screens show for `Cn1c(COc2ccccc2)nnc1SCCN1CCOCC1`?
PHOSPHO1 block: 35.0; HNF4A DNA FP: -2.2; TPT1 inh: 7.1; Rpn11 inh: 8.0; Fh CTSL1 inh: 3.9; NRP1-CendR mod: -6.8

Results for Cc1ccc(CS(=O)Cc2ccc(C(=O)NCc3cccs3)o2)cc1 (centres undefined) ?
PHOSPHO1 block: 20.7; HNF4A DNA FP: 3.7; TPT1 inh: -2.6; Rpn11 inh: 64.2*; Fh CTSL1 inh: -1.0; NRP1-CendR mod: 7.6; Rpn11 confirm: -10.3; MMP-2 counter: -1.4; Thrombin inh: -17.7

How did Cc1cc(C)n2nc(N)c(N=Nc3ccc4c(c3)OCO4)c2n1 do in these assays?
PHOSPHO1 block: -0.3; HNF4A DNA FP: 4.6; TPT1 inh: 14.9; Rpn11 inh: 44.0*; Fh CTSL1 inh: -2.1; NRP1-CendR mod: -68.4; Rpn11 confirm: 37.1; MMP-2 counter: -62.5; Thrombin inh: 36.2

What do the screens show for `COc1cccc(NC(=O)Cc2nnc(SCC(=O)NC3CCCC3)n2C)c1`?
PHOSPHO1 block: 30.5; HNF4A DNA FP: 2.1; TPT1 inh: 2.9; Rpn11 inh: 5.0; Fh CTSL1 inh: -3.6; NRP1-CendR mod: -7.7

Results for CC(=O)c1cccc(NC(=O)CCc2nc3sc4c(c3c(=O)[nH]2)CCCC4)c1 ?
HNF4A DNA FP: 14.5; TPT1 inh: 14.8; Rpn11 inh: 44.3*; Fh CTSL1 inh: -1.8; NRP1-CendR mod: -33.9; Rpn11 confirm: 55.1*; MMP-2 counter: -4.4; Thrombin inh: 41.2*

How did CC1CCCC(NC(=O)COC(=O)c2ccc3ccccc3n2)C1C (centres undefined) do in these assays?
PHOSPHO1 block: 16.4; HNF4A DNA FP: 0.5; TPT1 inh: 4.8; Rpn11 inh: 20.3; Fh CTSL1 inh: 3.3; NRP1-CendR mod: -32.9

How did Cc1cccc(C)c1-n1cccc1/C=C1\SC(=S)N(c2cccc(C(=O)O)c2)C1=O do in these assays?
PHOSPHO1 block: 23.5; HNF4A DNA FP: -13.1; TPT1 inh: 16.7; Rpn11 inh: 9.9; Fh CTSL1 inh: -0.6; NRP1-CendR mod: -64.1

How did CCOc1ccccc1C1N=C(c2ccc(OC)cc2)CC(c2ccccc2O)N1 (centres undefined) do in these assays?
PHOSPHO1 block: -3.7; HNF4A DNA FP: 2.2; TPT1 inh: 0.2; Rpn11 inh: 41.8*; Fh CTSL1 inh: 1.4; NRP1-CendR mod: -12.8; Rpn11 confirm: -12.7; MMP-2 counter: -46.0; Thrombin inh: -3.6
